Screening results: PubChem BioAssay, National Center for Advancing Translational Sciences (NCATS)
Only some compounds are listed: those with a hit (about 12% of all), similar ones and a draw of the others.
PI5P4Ka inh: blocks human PI5P4K alpha kinase activity; PI5P4Kalpha enzyme, ADP-Glo luminescence, 60 min; hits give low values; max response, %; 1.2% of 330,000 active; P48426; active means max response of -50% or lower; inconclusive means between -30% and -50%; inactive means -30% or higher; further: value at the top dose of about 77 µM; on the % scale 0 is the no-effect control and ±100 the full control effect
Target sequence (P48426 whole entry, looked up): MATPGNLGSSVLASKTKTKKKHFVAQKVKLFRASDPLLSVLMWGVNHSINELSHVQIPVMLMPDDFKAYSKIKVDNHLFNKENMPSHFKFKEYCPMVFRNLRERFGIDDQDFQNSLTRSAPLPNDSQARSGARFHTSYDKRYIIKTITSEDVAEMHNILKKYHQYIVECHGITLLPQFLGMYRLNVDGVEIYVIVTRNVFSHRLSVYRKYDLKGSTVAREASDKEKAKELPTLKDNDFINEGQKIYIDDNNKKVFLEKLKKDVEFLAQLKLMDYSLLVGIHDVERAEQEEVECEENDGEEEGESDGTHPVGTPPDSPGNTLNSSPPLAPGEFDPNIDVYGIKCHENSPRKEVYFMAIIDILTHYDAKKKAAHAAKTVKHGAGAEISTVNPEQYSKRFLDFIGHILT
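Luminescence from ADP-Glo served as readout of PI5P4Kalpha activity in a qHTS format. Reaction: enzyme, substrate, compound, ATP at 5 microM final, 60 min at RT.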
HP1b binding inh: blocks HP1-beta chromodomain binding to methylated histone tails; P83916; 0.56% of 390,000 active; Potency, µM (highest dose often 114 µM), inactives show at the top dose activity change, negative = inhibition, hits mostly inhibitors; AlphaScreen HP1-beta / biotin-H3K9me3 peptide binding; further: potency means the concentration at half of the fitted maximal effect; nearly all actives have a fitted effect of over 70% in size
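HP1-beta protein (50 nM final) preincubated 30 min at room temperature with biotinylated H3(1-18)K9me3 peptide (50 nM) in PBS pH 7.4, 0.01% Tween-20, then compound added for 30 min. AlphaScreen streptavidin donor/nickel chelate acceptor beads (10 ug/mL final), 30 min dark, luminescence read.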
BAZ2B block: inhibitors of human BAZ2B bromodomain; Q9UIF8; AlphaScreen BAZ2B-H3K14Ac peptide displacement; Potency, µM (titrated, usually from 114 µM), for the others: at the top dose activity change, negative = inhibition, actives largely listed as inhibitors; 4.4% of 360,000 active; further: potency means the concentration at half of the fitted maximal effect; on the % scale 0 is the no-effect control and ±100 the full control effect; nearly all actives have a fitted effect of over 60% in size
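BAZ2B (50 nM) with biotin-H3(5-23)K14Ac peptide (50 nM) in PBS pH 7.4, 0.01% Tween-20, preformed 30 min, then compound 30 min at room temperature; top concentration 110uM. AlphaScreen streptavidin donor/nickel chelate acceptor beads (10 ug/mL final), 20 min dark, signal read.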
G9a inh: G9a (human) methyltransferase inhibition; Q96KQ7; G9a H3K9 monomethylation, AlphaScreen, 2 h; Potency, µM (top dose mostly 102 µM), for inactives: top-dose activity, negative = inhibition, hits mostly inhibitors; 8.8% of 350,000 active; further: potency means the concentration at half of the fitted maximal effect; on the % scale 0 is the no-effect control and ±100 the full control effect; nearly all actives have a fitted effect of over 75% in size
Target sequence (Q96KQ7 913-1193 limits assumed): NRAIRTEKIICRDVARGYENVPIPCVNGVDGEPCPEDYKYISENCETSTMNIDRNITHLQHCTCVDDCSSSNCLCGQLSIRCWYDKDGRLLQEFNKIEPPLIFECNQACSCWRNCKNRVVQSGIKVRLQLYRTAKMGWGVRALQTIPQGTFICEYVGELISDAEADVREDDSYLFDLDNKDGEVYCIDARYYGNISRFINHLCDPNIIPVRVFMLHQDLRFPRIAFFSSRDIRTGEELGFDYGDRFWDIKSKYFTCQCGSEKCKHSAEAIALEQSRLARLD
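AlphaScreen read-out: biotin-H3K9 peptide (500 nM) methylation by 20 nM enzyme with 20 uM SAM, 2 h at room temperature after 15 min compound preincubation; anti-monomethyl H3K9 antibody plus donor/acceptor beads, 10 min dark.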
JMJD2A Tudor inh: JMJD2A Tudor domain (human) inhibition. O75164. AlphaScreen JMJD2A-Tudor / H3K4me3 peptide binding. Potency, µM (highest dose often 114 µM), for the others: at the highest dose activity change, negative = inhibition, hits mostly inhibitors. 4.4% of 390,000 active. AID 504339; further: potency means the concentration at half of the fitted maximal effect; on the % scale 0 is the no-effect control and ±100 the full control effect; nearly all actives have a fitted effect of over 50% in size
PLK1 PBD block: inhibitors of human PLK1 polo-box domain binding. Plk1 PBD binding of FITC phosphopeptide, fluorescence polarization. P53350. Potency, µM, without a hit: max response, negative = inhibition, most hits filed as inhibitors. 2.8% of 360,000 active; further: potency means the concentration at half of the fitted maximal effect; series mostly up to about 57 µM; on the % scale 0 is the no-effect control and ±100 the full control effect; nearly all actives have a fitted effect of over 65% in size
Starred values were filed as active, the others as inactive; u = inconclusive; x = no result given; [ ] = remark or other dose. Unless noted, the call rests on the fitted dose curve; in most records, active means well fitted curve in the direction sought with a large enough effect; inconclusive means small, poorly fitted or top-dose-only effect, or another doubt; inactive means no such curve, though single readings can be large; an effect the other way counts as inactive or inconclusive.

SMILES | PI5P4Ka inh | HP1b binding inh | BAZ2B block | G9a inh | JMJD2A Tudor inh | PLK1 PBD block
O=C(C(=O)N1CCN(C(=O)c2ccco2)CC1)c1ccccc1 | -1 | x | x | x | x | -14%
CCOc1ccc(CN(C(=O)/C=C/c2ccco2)C2CCS(=O)(=O)C2)cc1 (centres undefined) | -16 | 20% | u | 45µM* | -32% | -25%
Cc1ccc(C)c(CN2C(=O)c3ccccc3S(=O)(=O)c3ccc(C(=O)N4CCc5ccccc54)cc32)c1 | x | 6% | u | u | -29% | x
Cc1cc2c(n1-c1ccc(Br)cc1)CC(C)(C)CC2=O | x | -9% | u | -69% | u | -5%
O=C(CSc1nnc(SCc2ccccc2)s1)N/N=C/C=C/c1ccco1 | -96* | 25µM* | 25µM* | 13µM* | 40µM* | u
O=S(=O)(c1cccc2ccccc12)N1CCN(c2nc(-c3cccs3)nc3ccccc23)CC1 | x | 33% | x | x | -15% | x
CCOCCc1nn2c(=O)cc(COC(=O)c3ccc(NC(=O)c4cccs4)cc3)nc2s1 | x | 23% | -37% | 52%[59 µM] | 2% | x
O=C(CN(C(=O)CCC(=O)Nc1nccs1)c1ccccc1F)NCc1ccc(F)cc1 | -12 | 2% | 0% | 17%[59 µM] | -11% | -2%
CN(CCN(C)C(C)(C)C)C(=O)C(c1ccccc1)c1ccccc1 | 7 | u | u | u | 20µM* | 3%
Cc1cc(C)c2c(CC(=O)Nc3ccccc3C(F)(F)F)coc2c1 | x | 23% | 3% | 12%[59 µM] | -20% | x
COc1ccc(C2CCc3cc4c(cc3C2=NO)OCO4)cc1OC (centres undefined) | -1 | x | x | x | x | -2%
O=C1/C(=C/c2cccs2)SC(=S)N1CCC(=O)N1CCCCC1CCO (centres undefined) | -4 | 6% | 22µM* | 50µM* | u | -18%
CCN(CC(=O)Nc1c(F)cccc1F)C(=O)c1cccc(S(=O)(=O)N2CCc3ccccc3C2)c1 | -6 | 3% | 6% | 26%[0.501 µM] | -14% | 2%
Cc1ccc(NC(=O)CN2C(=O)N/C(=C/c3ccccc3OCc3cccc(C(=O)O)c3)C2=O)cc1 | -29 | u | 18µM* | 45µM* | 28µM* | u
Cc1cccc(N2CCN(C(=O)C3CCC(=O)N(C4CC4)C3)CC2)c1C (centres undefined) | -30 | 22% | -4% | -11% | u | 7.5µM*
O=C(CC1C(=O)N(c2ccc(F)cc2)C(=O)N1Cc1ccc2c(c1)OCO2)Nc1ccc(F)cc1 (centres undefined) | x | 40% | -3% | 0%[59 µM] | -10% | x
COc1ncc2nc(C)c(=O)n(CCC#N)c2n1 | x | x | x | -5%[12.7 µM] | x | x
CCOC(=O)c1[nH]c2ccc(OC)cc2c1NC(=O)c1cccc(OC)c1 | 3 | 4% | -5%[57.1 µM] | u | -12% | -6%
Cc1nnc(SCC(=O)N/N=C/c2ccc(-c3ccc(C)c(Cl)c3)o2)s1 | -22 | u | -35% | 11µM* | -10% | -8%
COc1ccc(-n2c(COc3ccccc3)nnc2SCC(N)=O)cc1 | 0 | 48% | -4% | 45µM* | -32% | -6%
COc1cccc(C(=O)Nc2ccccc2-c2nnc(-c3ccc(C(C)(C)C)cc3)o2)c1 | x | 55% | -11% | -1%[59 µM] | -3% | x
CCOc1nc(OCC)c2[nH]c(C(=O)O)c(Br)c2n1 | u | -7% | x | x | 25µM* | -6%
Oc1ccccc1/C=N/n1c(-c2ccccc2)n[nH]c1=S | -3 | -17% | u | 1.6µM* | 25µM* | -22%
CCCCCC1C(=O)N2C=C(c3ccccc3)c3ccccc3N2C1=O (centres undefined) | 2 | u | x | x | 56µM* | u
Nc1cc(OCc2ccccc2)ccc1OCc1ccccc1 | -1 | -22%[57 µM] | x | x | u | 4%
SMILES | PI5P4Ka inh | HP1b binding inh | BAZ2B block | G9a inh | JMJD2A Tudor inh | PLK1 PBD block
COc1ccc(S(=O)(=O)N2CC=C(c3ccccc3)CC2)cc1OC | 4 | x | x | x | x | 5%
CC1=C(C(N)=O)C(c2ccco2)C(C(N)=O)=C(C)N1 | 14 | 41% | u | 56µM* | -2% | -4%
O=C(NC(=S)NNC(=O)c1ccccc1O)c1ccc(F)cc1 | 3 | 9% | u | 4% | 56µM* | -27%
C=CCNC(=O)CSc1ccc(Cl)cc1 | -7 | 47% | -1% | 7%[12.7 µM] | -17% | -8%
O=C(O)c1cccc(Nc2c3ccccc3nc3ccccc23)c1 | -1 | 21% | 21% | x | -14% | 1%
Cc1c(NC(=O)c2ccco2)cccc1-c1nc2cccnc2s1 | u | 22% | 4% | 14µM* | u | -18%
CCc1ccc2c(c1)NC(c1ccc(OC)cc1)=NC(c1ccncc1)=N2 | x | u | u | -8%[59 µM] | 50µM* | x
Cc1ccc(O)c(N=Cc2ccc(C)s2)c1 | 3 | 42% | -29% | -50%[59 µM] | -6% | -3%
COc1ccc(NS(=O)(=O)c2cc3c4c(c2)CCN4C(=O)CC3)cc1OC | -1 | 4% | -9% | -11% | -19% | -4%
O=C(NCc1ccco1)C1CCN(C(=O)c2cc3sccc3n2Cc2ccc(F)cc2)CC1 | x | 4% | u | u | u | -17%
O=C(Nc1ccc(F)cc1)C1CCN(S(=O)(=O)c2cccc3nonc23)CC1 | -11 | 29% | 2% | -15% | -11% | 4%
CC(C)Oc1ccc(CNC(=O)C2CCCN(S(=O)(=O)c3ccc4c(ccn4C)c3)C2)cc1 (centres undefined) | x | 33%[57 µM] | 0% | 1%[59 µM] | -12% | x
CC(=O)NC(c1ccc(C(C)C)cc1)c1ccc2cccnc2c1O (centres undefined) | -5 | 35% | u | 20% | 56µM* | -17%
Cc1ccc(-c2nn(-c3ccccc3)cc2C2SCC(=O)N2Cc2ccccc2)o1 (centres undefined) | 4 | u | u | 10µM* | u | -29%
COc1ccc(C2CC(=O)Oc3c(C(CCN4CCCC(C)C4)c4cc(OC)c(OC)c(OC)c4)c(OC)cc(OC)c32)cc1 (centres undefined) | x | 17% | x | x | u | x
